# Laboratory results taken from PubChem BioAssay (NCI).
# This is part of a sample that, as a whole, favours compounds with a hit. Of some 83,000 tested, about 20% had one in any assay.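 Compound tested at a single concentration for 48 hours in 96-well plates; a percent growth value below 10 was scored as active.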 Values without a mark were called inactive. Active and inactive are the calls of the source.
# What was measured:
# Test in all cases: NCI-60 one-dose screen, 48 h (100 = growth as untreated, 0 = no growth, -100 = all killed)
# Conditions in all cases: 10 µM unless noted
# SR leukemia = system: SR leukemia
# RPMI-8226 leukemia = system: RPMI-8226 leukemia
# OVCAR-8 ovarian = system: OVCAR-8 ovarian
# OVCAR-5 ovarian = system: OVCAR-5 ovarian
# OVCAR-4 ovarian = system: OVCAR-4 ovarian
# SK-OV-3 ovarian = system: SK-OV-3 ovarian
# OVCAR-3 ovarian = system: OVCAR-3 ovarian
# HS 578T breast = system: HS 578T breast
# NCI/ADR-RES ovarian = system: NCI/ADR-RES ovarian
# IGROV1 ovarian = system: IGROV1 ovarian
SMILES,growth (SR leukemia),growth (RPMI-8226 leukemia),growth (OVCAR-8 ovarian),growth (OVCAR-5 ovarian),growth (OVCAR-4 ovarian),growth (SK-OV-3 ovarian),growth (OVCAR-3 ovarian),growth (HS 578T breast),growth (NCI/ADR-RES ovarian),growth (IGROV1 ovarian)
CCCCN1c2nc3ccccc3cc2Sc2cc3ccccc3nc21,76.5%,78.4%,106%,93.6%,93.7%,112%,294%,99.8%,106%,
Cc1nn(-c2nc3ccccc3s2)c(C)c1Oc1ccccc1O,19.6%,33.1%,50.6%,121%,74.9%,75.3%,75.5%,39%,101%,
O=C1C=CC(=O)N1c1ccccc1N1C(=O)C=CC1=O,92%,124%,107%,93.4%,116%,103%,103%,104%,119%,
OCCCc1n(Cc2ccc3ccccc3c2)c2ccccc2[n+]1Cc1ccc2ccccc2c1,-30.9% (active),2.19% (active),15.2%,31%,22.3%,62.2%,0.774% (active),,90.5%,
O=c1[nH]cc(Nc2cc(Cl)c3nonc3c2[N+](=O)[O-])c(=O)[nH]1,100%,96.2%,98.4%,98.1%,121%,104%,123%,47.8%,96%,
COc1ccc(CNC(=O)c2c(C)n([O-])c3cc(F)c(F)cc3[n+]2=O)cc1,37.5%,86%,88%,99.5%,116%,111%,56%,97.3%,108%,
Cc1cc(C)nc(NS(=O)(=O)c2ccc(Nc3nc4nc(SCc5ccccc5)nc(-c5ccc(O)cc5)c4c(=O)[nH]3)cc2)n1,85.7%,66.7%,97%,96.2%,104%,94.9%,120%,103%,97.3%,
O=C(NC1CCS(=O)(=O)C1)c1ccc(C(=O)c2ccccc2)cc1 (stereo not drawn),133%,72.8%,70%,102%,98.1%,113%,121%,34.5%,117%,
NS(=O)(=O)c1ccc(-n2nc(-c3ccc(Br)cc3)ccc2=O)cc1,21.1% [100 µM],85.7% [100 µM],88.2% [100 µM],94.7% [100 µM],89.4% [100 µM],25% [100 µM],70.9% [100 µM],,57% [100 µM],
CC1Cc2ccccc2N1C(=O)c1ccc(C(=O)c2ccccc2)cc1 (stereo not drawn),97.6%,74.3%,88.4%,143%,71.2%,102%,78.9%,96.3%,61.7%,
CSc1nc(-c2ccc(O)cc2O)c2c(=O)[nH]c(Nc3ccc(S(=O)(=O)Nc4nc(C)cc(C)n4)cc3)nc2n1,63.3%,99.2%,107%,90%,108%,105%,98.1%,119%,97.5%,
O=C(NCCCl)NCCN1c2nc3ccccc3cc2Sc2cc3ccccc3nc21,35.9%,42%,56.2%,82.2%,49.5%,77.1%,142%,58%,57.4%,
Nc1ccc(Oc2c(F)c(F)c(Oc3ccc(N)cc3)c(F)c2F)cc1,96.3%,82.9%,101%,83.4%,83.8%,105%,101%,95.4%,94%,
O=C(N/N=C/c1cccc([N+](=O)[O-])c1)c1ccc(Br)o1,134%,85.9%,39.4%,107%,105%,97.7%,111%,158%,101%,
COc1ccc(-c2cc(-c3cccnc3)nc3sc(C(=O)Nc4ccccc4)c(N)c23)cc1OC,52.3%,0.963% (active),58.8%,86.8%,80.1%,,71.4%,28.4%,54.4%,68.9%
COc1cc2c(cc1OC)C(=O)/C(=C/c1cccc(OCC(=O)c3ccccc3)c1)C2,42.2%,43.3%,76.8%,105%,86%,117%,118%,77.2%,50.2%,
Cn1cc(NC(=O)Nc2cc(C(=O)O)n(C)c2)cc1C(=O)O,86.8%,125%,94.4%,107%,99.8%,112%,102%,108%,105%,
COc1ccc(CNC(=O)c2c(C)n([O-])c3ccccc3[n+]2=O)cc1,97.4%,96.3%,96.5%,89.9%,97.7%,99.3%,115%,111%,54.2%,
Oc1c(N=Nc2nn[nH]n2)ccc2ccccc12,106%,89.3%,91%,97.3%,,97.7%,71.6%,91%,96.2%,78.5%
O=CN1N=C(c2ccc(Cl)cc2)CC1c1cccc(Nc2ccnc3cc(Cl)ccc23)c1 (stereo not drawn),1.88% (active),13.4%,12.6%,34.6%,,19.2%,16.3%,,2.47% (active),34.4%
COc1ccc(C2=NN(C(C)=O)C(c3cccc(Nc4ccnc5cc(Cl)ccc45)c3)C2)cc1 (stereo not drawn),-8.23% (active),41%,50%,87.2%,,52.9%,59.3%,,43.6%,65.7%
Cc1ccc(/C=C/C(=O)c2ccc(F)cc2)s1,10.3%,18.6%,43.6%,85.7%,,96.5%,87%,102%,61.7%,83%
O=C(COc1cccc(/C=C2\Cc3ccccc3C2=O)c1)c1ccc(Cl)cc1,111%,90.2%,90.4%,103%,,130%,120%,102%,93.5%,
Cc1nn(-c2ccccc2)c2nc(N)c(C3=NCCO3)nc12,104%,87.2%,95.9%,93.3%,,94.2%,114%,82.2%,101%,94.4%
O=C(CNC(=O)c1cccc2ccccc12)Nc1ccccc1Oc1ccc(O)cc1,30.4% [5 µM],24.2% [5 µM],28.4% [5 µM],40.3% [5 µM],,28.9% [5 µM],-6.31% [5 µM] (active),,23.5% [5 µM],38% [5 µM]
Cn1c(N2N=C(c3ccc(Cl)cc3)CC2c2ccccc2)nc(-c2ccccc2)c(C#N)c1=O (stereo not drawn),58.8%,54.9%,73.8%,99.6%,89.4%,,71.7%,86.5%,82.9%,79%
COc1ccccc1NC(=O)c1sc2nc3c(cc2c1N)C(=O)CCC3,64%,84.3%,90.6%,76.1%,,39%,87%,65.6%,58.6%,82.9%
COC(=O)[C@H](Cc1cn(C)cn1)NC(=O)[C@H](C)NC(=O)Nc1cc(C(F)(F)F)cc(C(F)(F)F)c1,-31.1% [100 µM] (active),-31.7% [100 µM] (active),-68.1% [100 µM] (active),-43.8% [100 µM] (active),,-97.5% [100 µM] (active),-89.4% [100 µM] (active),-1.05% [100 µM] (active),79.3% [100 µM],-54% [100 µM] (active)
Cc1cc(Cl)ccc1Nc1nc(C(F)(F)F)ccc1C(=O)N/N=C/c1ccc(Cl)cc1,-37.5% (active),-12.7% (active),11.2%,6.57% (active),,-15.4% (active),1.27% (active),,4.33% (active),
